Results: the supplement of paper PMC13392028
Over roughly 4,100 sequences, “RBNS R-value (6-mer enrichment in protein-bound RNA vs input library)” has its median near 0.96; the highest 2% begin near 2.4. The entries come from a sample that favours the highest values as a whole.

Test system: PyIESI-1 RRM domain (Plasmodium yoelii PY17X_0911200 aa 795-956, GST fusion)
Experiment: RBNS R-value (6-mer enrichment in protein-bound RNA vs input library) (ratio); higher = stronger binding preference; the methods of the paper give 50 / 100 / 500 nM protein instead
Description: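 RNA Bind-n-Seq: recombinant GST-tagged IESI-1 RRM domain was incubated at room temperature with a random 40-nt in vitro transcribed RNA library at 250, 500 or 1000 nM protein. Bound RNA was pulled down on glutathione beads and sequenced. R-value is the enrichment of each 6-mer in the bound RNA relative to the input library. Each 6-mer sits inside the random 40-mer context, not as an isolated oligo. Values are replicate 1 only.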

Row | Sequence | RBNS R-value (protein concentration: 250 nM) | RBNS R-value (protein concentration: 500 nM) | RBNS R-value (protein concentration: 1000 nM)
1 | AAUGAC | 1.19 | 1.23 | 1.25
2 | CGCAAG | 0.91 | 0.907 | 0.917
3 | UCAUUU | 0.748 | 0.785 | 0.825
4 | AGUCAG | 0.665 | 0.689 | 0.664
5 | GAUUGG | 2.35 | 2.26 | 2.17
6 | CGAUUA | 1.73 | 1.79 | 1.94
7 | UGAUUG | 5.45 | 4.95 | 4.94
8 | UCCCAA | 0.972 | 0.967 | 0.987
9 | UCGCGU | 0.843 | 0.85 | 0.835
10 | UGAUAU | 3.72 | 3.77 | 4.19
11 | GAUGGC | 3.56 | 3.12 | 3.1
12 | UCGAUA | 1.17 | 1.23 | 1.29
13 | GAAUGC | 1.17 | 1.18 | 1.17
14 | AUGCAG | 1.15 | 1.16 | 1.18
15 | AAUCCC | 0.954 | 0.955 | 0.949
16 | CAGUUC | 0.829 | 0.84 | 0.843
17 | CCGCUA | 0.743 | 0.757 | 0.758
18 | ACUCUC | 0.893 | 0.906 | 0.906
19 | CGAAUG | 1.41 | 1.37 | 1.35
20 | CUUGAU | 4.89 | 4.7 | 4.93
21 | UGAUAC | 3.65 | 3.59 | 3.96
22 | UAUUCU | 0.707 | 0.731 | 0.734
23 | GAAAGG | 1.1 | 1.08 | 1.01
24 | AAUGAU | 5.76 | 5.22 | 5.56
25 | CUCUGA | 1.97 | 1.91 | 1.94
26 | GUUGAU | 4.02 | 3.81 | 3.96

Row | Sequence | RBNS R-value (protein concentration: 250 nM) | RBNS R-value (protein concentration: 500 nM) | RBNS R-value (protein concentration: 1000 nM)
27 | UCACCA | 0.862 | 0.849 | 0.9
28 | CCUGAC | 1.32 | 1.33 | 1.34
29 | CUGACC | 1.23 | 1.22 | 1.27
30 | AAUGAA | 1.03 | 1.02 | 1.02
31 | GCAAGC | 0.92 | 0.933 | 0.931
32 | UCGAUC | 1.05 | 1.07 | 1.11
33 | CAUGAU | 5.84 | 5.36 | 5.72
34 | GUGAAG | 0.939 | 0.946 | 0.891
35 | CUGAUG | 6.48 | 5.8 | 5.87
36 | GCUACG | 0.896 | 0.915 | 0.905
37 | AAACAA | 0.781 | 0.765 | 0.773
38 | UCCAGU | 0.838 | 0.85 | 0.831
39 | GAUAGA | 1.92 | 1.93 | 2
40 | UCCGUG | 1.12 | 1.15 | 1.16
41 | AAUGCG | 0.941 | 0.968 | 0.97
42 | GAUAAU | 1.7 | 1.73 | 1.86
43 | CAUUCG | 1.01 | 1.05 | 1.07
44 | ACUGAG | 1.18 | 1.19 | 1.13
45 | UGCCUC | 1.11 | 1.13 | 1.19
46 | CUCGGA | 0.971 | 0.974 | 0.939
47 | UCUUGC | 1.12 | 1.17 | 1.18
48 | GAUGAC | 3.66 | 3.41 | 3.46
49 | GGAUCC | 0.932 | 0.922 | 0.909
50 | AUGAAU | 1.41 | 1.35 | 1.36
51 | UGGAUU | 1.02 | 1.04 | 1.01
52 | UGUUUC | 0.901 | 0.972 | 0.97
